Compound activity deposited in PubChem BioAssay by National Center for Advancing Translational Sciences (NCATS).
The list is not random: actives were taken first. Their share in the collection is about 2%.
IL2 activator = qHTS of IL-2 Activators; IL-2 activation reporter assay, cell-based qHTS; stimulated with anti-CD3/CD4/CD28 beads; in transgenic mouse T cells; activation, % (series mostly up to about 46 µM); actives 0.065% (n = 360,000); in the data active = activation above about 50%; inconclusive = mostly about 30% to 49%; note: 0% is about no effect
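EGFP and DsRed fluorescence is measured by plate cytometry in unstimulated transgenic mouse T cells exposed to compound for 60 minutes, then stimulated 18 hours at 37 degrees C with anti-CD3/anti-CD4 beads plus anti-CD28.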
NPSR antagonist = qHTS Assay for Antagonists of the Neuropeptide S Receptor: cAMP Signal Transduction. AID 1461, 2008. Q6W5P4. CHO-NPSR cells, cAMP TR-FRET, antagonist mode. Potency, µM (titrated, usually from 38.3 µM), inactives show at the top dose activity change, negative = inhibition, actives largely listed as inhibitors. actives 1% (n = 220,000); note: potency is the fitted concentration of half-maximal effect; % is set by controls: 0 for no effect and ±100 for the full control effect; nearly all actives have a fitted effect of over 50% in size
PKM2 activator = qHTS Assay for Activators of Human Muscle isoform 2 Pyruvate Kinase. Pyruvate kinase PKM (Homo sapiens), P14618. purified PKM2, Kinase-Glo ATP luminescence, activation; response scale: 0% is enzyme alone, no compound. Potency, µM (doses to about 57.5 µM), for the others: at the top dose activation, actives largely listed as activators. actives 0.34% (n = 260,000). AID 1631, 2009; note: potency is the fitted concentration of half-maximal effect; % is set by controls: 0 for no effect and ±100 for the full control effect; nearly all actives have a fitted effect of over 55% in size
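Purified hPK-M2 (>95%) run at intermediate activity with 0.1 mM ADP and 0.5 mM PEP in 50 mM imidazole pH 7.2, KCl, MgCl2; 1 h room temperature. ATP formed read by Kinase-Glo luminescence; normalized to uninhibited and no-enzyme controls.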
ClpP mod = qHTS Assay for Activators of ClpP; Potency, µM (series often up to 57.5 µM), without a hit: top-dose activity change, negative = active; AID 651965, 2013; ATP-dependent Clp protease proteolytic subunit (Bacillus subtilis (strain 168)), P80244; purified B. subtilis ClpP, FRET peptide cleavage, 20 min; actives 1.9% (n = 340,000); active = well fitted falling curve with a large enough effect; inconclusive = small, poorly fitted or top-dose-only effect; inactive = no such curve, though single readings can be large or run the other way; note: potency is the fitted concentration of half-maximal effect; the source files actives as falling curves though it sought activators and does not explain the sign; nearly all actives have a fitted effect of over 65% in size
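ClpP 10 microg/mL final, pH 8 Tris/KCl buffer with BSA, glycerol, Tween-20; compound pinned in; FRET-FV substrate; RT 20 min; Ex320/Em430; ΔFRET vs ADEP 5.8 microM, DMSO, no enzyme.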
* hit, by the source's call; [ ] = dose if it differs, or a comment. Unless noted, calls come from the whole dose curve; as a rule, active = well fitted curve in the direction sought with a large enough effect; inconclusive = small, poorly fitted or top-dose-only effect, or another doubt; inactive = no such curve, though single readings can be large; an effect the other way counts as inactive or inconclusive.

How did Cc1ccc(Cl)cc1N1CCN(C(=O)c2cnc(N3CCOCC3)c3ccccc23)CC1 do in these assays?
ClpP mod: 31.6µM*

Results for Fc1cc(Br)ccc1NC(=S)Nc1ccccc1 ?
IL2 activator: -0.5; NPSR antagonist: -2.3%; PKM2 activator: 2.5%; ClpP mod: 28.2µM*

What do the screens show for `Cc1ccc(NC(=O)[C@@H](c2ccccc2)N2Cc3ccccc3C2=O)cc1`?
ClpP mod: -0.3%

How did CN(Cc1ccccc1)C(=O)c1c[nH]c2ccc(S(=O)(=O)N3CCOCC3)cc2c1=O do in these assays?
IL2 activator: -4.5; NPSR antagonist: 6.2%; PKM2 activator: 0.5%; ClpP mod: 31.6µM*

What do the screens show for `COc1cc(/C=C2\C(=O)N(CCC#N)N=C2C)ccc1OCC(=O)Nc1ccccc1`?
IL2 activator: -4.2; NPSR antagonist: -23.5%; PKM2 activator: inconclusive; ClpP mod: 3.6%

How did Cc1cc(NC(=O)CN2CCN(c3ccccn3)CC2)ccc1Br do in these assays?
IL2 activator: -0.5; ClpP mod: -6.3%

Results for CCOC(=O)c1c(-c2ccc(C)o2)csc1NC(=O)COC(=O)c1cccs1 ?
IL2 activator: -0.8; NPSR antagonist: inconclusive; PKM2 activator: 3.16µM*; ClpP mod: -25.7%

How did CCN1CCN(CCC(=O)Nc2cc(OC)cc(OC)c2)CC1 do in these assays?
IL2 activator: -0.7; PKM2 activator: 1.2%; ClpP mod: 28.2µM*

What do the screens show for `Cc1cc(C)n2nc(NCc3cccc(Br)c3)nc2n1`?
IL2 activator: -2.9; NPSR antagonist: -8.0%[46.1 µM]; PKM2 activator: -1.2%; ClpP mod: 14.1µM*

How did COc1ccc(CNC(=O)c2cc3oc4ccccc4c3n2C)cc1OC do in these assays?
ClpP mod: 25.1µM*

How did CC1(C)Cc2c(c(N3CCOCC3)nc3sc(C(N)=O)c(N)c23)CO1 do in these assays?
IL2 activator: -0.7; NPSR antagonist: -16.8%; PKM2 activator: 9.7%; ClpP mod: -0.8%

How did Cc1ccc(C)c(N(C)S(=O)(=O)c2ccc3[nH]cc(C(=O)NCCN4CCOCC4)c(=O)c3c2)c1 do in these assays?
IL2 activator: -0.6; NPSR antagonist: -6.2%; PKM2 activator: 5.2%; ClpP mod: 17.8µM*

What do the screens show for `COc1ccc(Cl)cc1Nc1ncnc2c1c(-c1ccccc1)cn2-c1ccccc1`?
ClpP mod: -1.2%

Results for CCOc1ccc(NC(N)=O)cc1OCC ?
IL2 activator: -3.0; NPSR antagonist: -0.9%[46.1 µM]; PKM2 activator: -6.1%; ClpP mod: -0.7%

How did COc1ccc(NC(=O)C(c2ccc(C#N)cc2)n2c(=O)c(-c3ccco3)nc3ccccc32)cc1 (stereo not drawn) do in these assays?
IL2 activator: 2.6; ClpP mod: -7.7%

What do the screens show for `CN1C(C(=O)NCc2cccs2)=CC(c2ccc(F)cc2)=NS1(=O)=O`?
IL2 activator: -0.4; PKM2 activator: 6.4%[0.46 µM]; ClpP mod: -0.6%

Results for Cc1ccc2c(c1)c1cccc3c1n2CCN3CCC(N)=O ?
IL2 activator: 0.1; NPSR antagonist: -13.8%[46.1 µM]; PKM2 activator: 7.9%; ClpP mod: 14.1µM*

What do the screens show for `O=C(/C=C\c1ccco1)Nc1nc(-c2ccccc2)cs1`?
IL2 activator: 0.0; NPSR antagonist: 18.5%; PKM2 activator: 2.1%; ClpP mod: -4.0%

How did COc1ccc(CCNc2ncnc3c2c(-c2ccccc2)cn3-c2ccc(Cl)cc2)cc1OC do in these assays?
ClpP mod: 22.4µM*

How did CC1CC(C)CN(C(=S)Nc2ccc(SC(F)F)cc2)C1 (stereo not drawn) do in these assays?
IL2 activator: 0.4; NPSR antagonist: 2.6%[46.1 µM]; PKM2 activator: 5.1%; ClpP mod: 28.2µM*

Results for COCCNC(=O)[C@@H]1CSC2c3ccccc3C(=O)N21 (stereo partly drawn) ?
IL2 activator: -1.1; ClpP mod: 31.6µM*
